# Counter-ions that a name gives are not always drawn.
# Test system: Drosophila S2 cl14 SmoIP sensor cells
# Experiment: normalized SmoIP GFP fluorescence (untreated unstimulated = 0%, untreated Hh-stimulated = 100%); higher = more Smo activation sensor fluorescence
# Conditions: compound concentration: 2 uM, 24 h
# [1] = stimulation: Hh conditioned medium (+Hh)
# [2] = stimulation: mock conditioned medium (-Hh)
# 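Further: flow cytometry read-out as median GFP intensity of gated cells, compounds added 30 min before Hh-conditioned or mock medium, mock-treated cells serving as unstimulated baseline.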
SMILES,normalized SmoIP GFP fluorescence [1] [%],normalized SmoIP GFP fluorescence [2] [%]
N[C@@H]1C[C@H]1c1ccccc1 [tranylcypromine-2-pcpa-hcl],109,-1.34
CNCC(O)c1ccc(O)cc1 (stereo not drawn) [synephrine-hcl],140,-9.85
CN1c2ccccc2C(NCCCCCCC(=O)O)c2ccc(Cl)cc2S1(=O)=O (stereo not drawn) [Tianeptine-sodium-salt],110,0.274
CCCN1C[C@H](CSC)C[C@@H]2c3cccc4[nH]cc(c34)C[C@H]21 [Pergolide-mesylate],119,-0.889
CNCC(=O)c1ccc(O)c(O)c1 [adrenalone-hcl],106,-3.39
O=C(O[C@H]1C[N+]2(CCCOc3ccccc3)CCC1CC2)C(O)(c1cccs1)c1cccs1 [aclidinium-bromide],97.3,-4.58
C[C@]12N[C@H](Cc3ccccc31)c1ccccc12 [mk-801-maleate],103,-3.16
COC[C@H]1OC(=O)c2coc3c2[C@@]1(C)C1=C(C3=O)[C@@H]2CCC(=O)[C@@]2(C)C[C@H]1OC(C)=O [wortmannin],73.6,9.08
Fc1cc(F)c2c(c1)[C@H]1C=CC[C@H]1C(c1cccnc1)N2 (stereo partly drawn) [golgicide-a],101,-5.15
[O-][n+]1ccccc1[S-].[O-][n+]1ccccc1[S-].[Zn+2] [zinc-pyrithione],131,2.35
C=C1C[C@@H]2[C@H](CC[C@]3(C)C(=O)CC[C@@H]23)[C@@]2(C)C=CC(=O)C=C12 [Exemestane],115,-5.01
C#C[C@]1(O)C=C[C@H]2[C@@H]3CCC4=CC(=O)CC[C@@H]4[C@H]3CC[C@@]21CC [Gestodene],,5.45
CN1CCc2cc3c(cc2[C@H]1[C@@H]1OC(=O)c2c1ccc1c2OCO1)OCO3 [bicuculline],101,-3.9
CC(C)(C)c1cc(C=C(C#N)C#N)cc(Br)c1O [ag-1024-tyrphostin],,14.2
C[C@]12CC[C@H]3[C@@H](CC[C@@]45O[C@@H]4C(O)=C(C#N)C[C@]35C)[C@@H]1CC[C@@H]2O [Trilostane],109,-0.265
CN1CCCCC1Cn1cc(C(=O)c2cc([N+](=O)[O-])ccc2I)c2ccccc21 (stereo not drawn),,32.3
O=C(O)CNC(=O)c1c(O)c2ccccc2n(Cc2ccccc2)c1=O,109,-2.82

SMILES,normalized SmoIP GFP fluorescence [1] [%],normalized SmoIP GFP fluorescence [2] [%]
Cc1sc2c(c1C)C(c1ccc(Cl)cc1)=N[C@@H](CC(=O)Nc1ccc(O)cc1)c1nnc(C)n1-2,102,-1.34
CC[C@@]1(O)C(=O)OCc2c1cc1n(c2=O)Cc2cc3ccccc3nc2-1 [Camptothecine],33.6,2.64
C[C@](O)(COc1ccc(C#N)cc1)C(=O)Nc1ccc(C#N)c(C(F)(F)F)c1 [Ostarine],119,2.97
COc1ccc(C(=O)N2CCCC2=O)cc1 [Aniracetam],104,-0.588
CN1[C@@H]2CC(O)C[C@H]1[C@@H]1O[C@@H]12 (stereo partly drawn) [scopine],142,-12
CC(=O)Nc1ccc(OC[C@](C)(O)C(=O)Nc2ccc([N+](=O)[O-])c(C(F)(F)F)c2)cc1 [Andarine],107,0.274
COc1ccc(C(CN(C)C)C2(O)CCCCC2)cc1 (stereo not drawn) [Venlafaxine-hydrochloride],,-2.42
CCc1c(C(=O)C(N)=O)c2c(OCC(=O)O)cccc2n1Cc1ccccc1,,4.26
Cc1cccc(Cc2c[nH]cn2)c1C [detomidine-hcl],139,-8.77
CCC(COC(=O)c1cc(OC)c(OC)c(OC)c1)(c1ccccc1)N(C)C (stereo not drawn) [trimebutine],111,-15.8
CN1CCC(c2c[nH]c3ccc(O)cc23)CC1,111,-2.82
CCN(CC)C(=O)c1ccc(C2=CC3(CCNCC3)Oc3cccc(O)c32)cc1,99.7,2.11
Cc1cccc([C@H](C)c2c[nH]cn2)c1C [dexmedetomidine],108,-2.59
Cc1cccc(C)c1NC(=O)CN1CCCC1=O [Nefiracetam(Translon)],138,-10.8
COC(=O)C1=CCCN(C)C1 [arecoline],130,-12.4
CCOc1ccccc1-n1c(C(C)N2CCN(C(=O)COc3ccc(Cl)cc3)CC2)nc2ccccc2c1=O (stereo not drawn) [erastin],134,3.66
Cn1cc(C2=C(c3cn(C4CCN(Cc5ccccn5)CC4)c4ccccc34)C(=O)NC2=O)c2ccccc21 [Enzastaurin],135,38.2

# From the supplement of paper PMC5662767
